Test results reported in PubChem BioAssay AID720579 (National Center for Advancing Translational Sciences (NCATS), 2013).
The whole screen tested about 310,000 compounds, of which about 1,900 (0.61%) were called active. About 8% were inconclusive and are not listed. Calls come from the whole dose curve; tested in A549 cells. Only a selection was taken, and actives are over-represented in it overall.

Test: qHTS for Stage-Specific Inhibitors of Vaccinia Orthopoxvirus: mCherry Reporter Primary qHTS; note: nearly all actives have a fitted effect of over 35% in size
Conditions: Vaccinia virus mCherry reporter infection, fluorescence; series mostly up to 36.5 µM; activity change, negative = inhibition: at the top concentration
% is set by controls: 0 for no effect and ±100 for the full control effect; potency is the fitted concentration of half-maximal effect.

Row | SMILES | outcome | Potency | activity change, negative = inhibition
1 | CN(C)c1ccc(/C=C2\C=Cc3ccccc32)cc1Br |  |  | -17.2% (inactive)
2 | Cn1nccc1CNC(=O)c1ccnn1C |  |  | -16.4% (inactive)
3 | CCc1nc2ccc(C(=O)NC3CCN(Cc4ccccc4)CC3)cn2c1N(CC)CCOC |  |  | 28.2% (inactive)
4 | O=C(Nc1cccc2ccccc12)c1[nH]c(-c2ccccc2)c2c1C(=O)N(C1CC1)C2=O |  |  | -11.3% (inactive)
5 | COC(=O)N/N=C/c1ccc(/C=N/NC(=O)OC)cc1 |  |  | -8.87% (inactive)
6 | COc1ccc(CN(Cc2ccccc2)C(=O)c2ccc(O)cc2)cc1COc1ccc(NC(C)=O)cc1 | inactive |  | 
7 | COC(=O)c1ccc(NC(=O)CSc2nnc(CNc3ccc(OC)cc3)n2C)cc1 |  |  | -12.7% [at 1.46 µM] (inactive)
8 | CCCCn1nnnc1C(c1cccc(OC)c1OC)N1CCN(C/C=C/c2ccccc2)CC1 (centres undefined) |  |  | 33.4% (inactive)
9 | Cc1ncc(CO)c(/C=N/NC(=O)c2cccc(S(=O)(=O)N3CCCC3)c2)c1O |  |  | -12.6% (inactive)
10 | CC(C)C1CCN(C(=O)C2CCC(=O)N(C3CCCCCC3)C2)CC1 (centres undefined) |  |  | -22.2% (inactive)
11 | O=C(CO/N=C/c1ccccc1O)NNC(=O)c1ccccc1Cl |  |  | -20.3% (inactive)
12 | COc1cccc(C(O)c2nc(-c3ccc(C)c(C)c3)cs2)c1 (centres undefined) |  |  | 1.77% (inactive)
13 | CCCCSc1nc2ccccc2[nH]1 |  |  | -6.23% (inactive)
14 | CCCc1ccc(-c2c(C)sc(NC(=O)c3ccnn3C)c2C#N)cc1 |  | 11.2 µM (active) | 
15 | O=C1C(Sc2cccc(F)c2)=C[C@@]2(O)CC[C@@H](O)[C@]1(Sc1cccc(F)c1)[C@H]2O |  |  | -11.8% (inactive)
16 | C(=Nc1ccc(/C=C/c2ccnc3ccccc23)cc1)c1cc2c3c(c1)CCCN3CCC2 |  |  | 12% (inactive)
17 | O=C(CSc1nnc(CNC(=O)c2ccc(F)cc2)o1)Nc1ccc2c(c1)OCO2 |  |  | -8.65% (inactive)
18 | CN1CC[C@H](c2c(O)cc(O)c3c(=O)cc(-c4ccccc4Cl)oc23)[C@H](O)C1 |  | 0.316 µM (active) | 
19 | Cc1c(Cl)c([N+](=O)[O-])nn1Cc1ccc(C(=O)N/N=C\c2cc(Cl)ccc2O)o1 |  | 6.31 µM (active) | 
20 | OC(CBr)C[n+]1cccc2cc(Br)ccc21 (centres undefined) |  |  | -6.11% (inactive)
21 | Cc1cc(C)nc(N/N=C/c2ccncc2)n1 |  |  | -2.46% (inactive)
22 | CC1Cc2ccccc2N1S(=O)(=O)c1ccc(Cl)nc1 (centres undefined) |  | 15.8 µM (active) | 
23 | Cc1ccccc1S(=O)(=O)N1[C@@H](c2cccc(Cl)c2)C(C(=O)OC(C)(C)C)=CC[C@H]1c1ccc(Cl)cc1 |  |  | 0.209% (inactive)
24 | CN(C)C(=O)CCc1ccc2c3c([nH]c2c1)[C@]1(CCC2CCCC2)[C@@H](C(=O)N2CCOCC2)C[C@H](CC(=O)NCc2ccco2)C(=O)N1CC3 |  |  | 2.15% (inactive)
25 | CN1CCN(c2ccc3c(c2)OC[C@H](Cc2ccccc2)NS3(=O)=O)CC1 |  |  | 32.8% (inactive)

Row | SMILES | outcome | Potency | activity change, negative = inhibition
26 | COCOCCn1cc(CN2CCS(=O)(=O)N(Cc3ccc(-c4ccc(OC)cc4)cc3)C(CC(C)C)C2=O)nn1 (centres undefined) |  |  | -13.6% (inactive)
27 | COC(=O)[C@]12CCCCC=C1N(Cc1ccc3c(c1)OCO3)C(=O)[C@H](CC(=O)NCc1cccs1)C2 |  |  | -23.1% (inactive)
28 | O=C(Nc1ccc2c(c1)OCCO2)C(C1CC1)N1CCC(Cc2ccccc2)CC1 (centres undefined) |  |  | 44.7% (inactive)
29 | CC(C)(C)Nc1nc(-c2ccccn2)nc2ccccc12 |  |  | -28.3% (inactive)
30 | CCN1CCN(c2ccc(/C=C/c3ccnc4ccccc34)cc2)CC1 |  |  | 8.12% (inactive)
31 | O=C(COc1cc(Cl)c(Cl)cc1Cl)NCCc1ccccn1 |  |  | -7.58% (inactive)
32 | O=C(NCc1cccc(C(F)(F)F)c1)c1ccc2sc(COCCO)nc2c1 |  |  | 21.2% (inactive)
33 | O=C(Nc1cc(Br)ccc1F)c1nc[nH]c1C(=O)NCc1ccccc1 |  |  | -10.4% (inactive)
34 | CC1=C(C(=O)Nc2ccccc2)S(=O)(=O)CCO1 |  | 0.891 µM (active) | 
35 | CC(O)(c1cccc(F)c1)c1nc(-c2ccc3c(c2)OCO3)cs1 (centres undefined) |  |  | 6.58% (inactive)
36 | CC(=O)c1cccc(-c2cnc3c(NC=O)cc(-c4cccc(C(=O)N(C)C)c4)cn23)c1 |  |  | -29.9% (inactive)
37 | C/C(=N\NC(=O)c1ccoc1C)c1ccccc1O |  | 1.12 µM (active) | 
38 | CC(=O)/C(=N\Nc1ccc(Cl)cc1Cl)Sc1cccc2cccnc12 |  | 3.55 µM (active) | 
39 | Cc1cccc(N2CCN(c3ccc(NC(=O)/C=C\C(=O)O)cc3)CC2)c1 |  |  | -0.733% (inactive)
40 | CCOc1ccc(-n2c(O)c(/C=N/Nc3nc(C)cc(C)n3)c3ccccc3c2=O)cc1 |  |  | 3.78% (inactive)
41 | COc1cc(OC)c(OC)cc1/C=C1\C=Cc2ccccc21 |  |  | -21.7% (inactive)
42 | CC(C)c1cc(C(=O)NC2CCCCCC2)c2ccccc2n1 |  |  | -3.55% (inactive)
43 | CCc1ccc2c(c1)C1(NN=C(c3ccccc3)S1)C(=O)N2 (centres undefined) |  | 14.1 µM (active) | 
44 | CCCCOCCCNC(=O)C[C@@H]1C[C@@]2(C(=O)OCC)CCCC=C2N(CCC2=CCCCC2)C1=O |  |  | -27.4% (inactive)
45 | Cc1nn(-c2ccccc2)c(C)c1NC(=O)CCl |  | 10 µM (active) | 
46 | CCCCCCCNc1ccc(/C=C/c2ccnc3ccccc23)cc1 |  |  | 33.6% (inactive)
47 | COc1cc2nc(N3CCCN(C)CC3)nc(NC(C)C)c2cc1OC |  |  | -17.2% (inactive)
48 | COc1ccc(C(O)c2nc(-c3ccc4c(c3)OCO4)cs2)cc1 (centres undefined) | inactive |  | 
49 | Cc1ccccc1-c1ccc(Nc2ccc(C(=O)N3CCOCC3)cc2)nn1 |  |  | -14.9% (inactive)
